HEK293 tox: HEK 293 cell cytotoxicity; HEK 293 viability, ATP luminescence (CellTiter-Glo), 48-72 h; hit rate 6.6% among 94,000; Potency, µM (series often up to 115 µM), for the others: at the top dose activity change, negative = cytotoxicity, usual class: inhibitors; AID 1345083; further: nearly all actives have a fitted effect of over 60% in size
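HEK 293 seeded at 250 cells/well receive compound via pintool. After 48 or 72 hr at 37 degree Celsius, 5% CO2 and 95% humidity, CellTiter-Glo is dispensed and luminescence read following 10 min at room temperature.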
NPR1 antag: human Npr1 receptor antagonism. P16066. HEK293 hNpr1 GloSensor cGMP, ANP-stimulated luminescence. Potency, µM (doses to about 46.3 µM), inactives show top-dose activity change, negative = inhibition, most hits filed as inhibitors. hit rate 1.6% among 76,000. AID 1347048; calls by dose curve; further: nearly all actives have a fitted effect of over 60% in size
Target sequence (P16066 whole entry, looked up): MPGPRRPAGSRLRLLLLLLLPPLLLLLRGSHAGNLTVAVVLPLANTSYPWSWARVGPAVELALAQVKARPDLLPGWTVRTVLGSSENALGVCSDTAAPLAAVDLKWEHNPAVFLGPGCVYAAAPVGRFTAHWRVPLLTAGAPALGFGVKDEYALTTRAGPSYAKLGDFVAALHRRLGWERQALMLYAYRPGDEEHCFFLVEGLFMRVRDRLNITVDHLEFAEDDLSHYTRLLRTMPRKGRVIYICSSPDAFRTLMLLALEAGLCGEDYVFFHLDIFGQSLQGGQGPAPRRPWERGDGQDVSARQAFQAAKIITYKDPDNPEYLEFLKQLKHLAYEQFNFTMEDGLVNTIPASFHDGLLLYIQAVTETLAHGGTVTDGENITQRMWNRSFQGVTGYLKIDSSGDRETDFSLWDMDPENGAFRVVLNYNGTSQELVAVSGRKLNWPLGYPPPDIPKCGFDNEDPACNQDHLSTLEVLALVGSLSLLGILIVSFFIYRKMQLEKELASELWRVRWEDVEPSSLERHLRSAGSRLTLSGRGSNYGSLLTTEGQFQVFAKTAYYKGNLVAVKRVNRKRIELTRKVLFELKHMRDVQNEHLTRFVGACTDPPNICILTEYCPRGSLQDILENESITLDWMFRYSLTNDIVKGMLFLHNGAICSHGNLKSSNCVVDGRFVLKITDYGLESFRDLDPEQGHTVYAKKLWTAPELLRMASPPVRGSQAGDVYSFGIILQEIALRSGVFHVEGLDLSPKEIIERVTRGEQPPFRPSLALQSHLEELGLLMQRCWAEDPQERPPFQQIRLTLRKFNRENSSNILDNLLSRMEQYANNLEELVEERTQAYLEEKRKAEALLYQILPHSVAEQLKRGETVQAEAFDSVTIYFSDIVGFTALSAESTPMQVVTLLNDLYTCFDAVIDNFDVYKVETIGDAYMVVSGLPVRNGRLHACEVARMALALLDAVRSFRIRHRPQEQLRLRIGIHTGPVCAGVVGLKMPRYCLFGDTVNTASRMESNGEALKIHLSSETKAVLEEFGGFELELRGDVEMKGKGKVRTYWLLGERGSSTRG
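HEK293 cells stably expressing human Npr1 and cGMP GloSensor pGS-40F, loaded 2 h with 2% GloSensor reagent, given compound 30 min at room temperature. Luminescence read before and 20 min after 0.1 nM hNppA.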
GPT2 inh: blocks human glutamate pyruvate transaminase 2. Q8TD30. Recombinant GPT2, coupled pyruvate oxidase/HRP Amplex Red fluorescence. Potency, µM (doses to about 57.7 µM), inactives show at the highest dose activity change, negative = inhibition, hits mostly inhibitors. hit rate 0.25% among 100,000. AID 1671188; further: nearly all actives have a fitted effect of over 60% in size
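GPT2 10ng/uL, a-KG 250uM, L-Ala 2mM, HEPES pH7.5 + 0.0001% Tween; 30 min RT. Then Amplex mix (PO/HRP/ThPP), 30 min RT dark, fluorescence. AOA 50uM used as positive control.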
3T3 cytotox: cytotoxic compounds in NIH 3T3 cells | NIH 3T3 viability, CellTiter-Glo ATP luminescence, 48-72 h | Potency, µM (highest dose often 96.7 µM), without a hit: at the highest dose activity change, negative = cytotoxicity, hits mostly inhibitors | hit rate 4.3% among 94,000; further: nearly all actives have a fitted effect of over 55% in size
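Cytotoxicity is measured as loss of cellular ATP: NIH 3T3 cells (400/well) are exposed to compound for 48 or 72 hr at 37 °C, then CellTiter-Glo luminescence is imaged after 10 min at room temperature.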
Luciferase inh: inhibitors of firefly (Photinus pyralis) luciferase | purified P. pyralis luciferase, luminescence, biochemical | Potency, µM (doses to about 115 µM), actives largely listed as inhibitors | hit rate 2.5% among 76,000 | AID 1347043; further: nearly all actives have a fitted effect of over 65% in size
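Purified P. pyralis luciferase (10nM final) in 50mM Tris acetate pH 7.5, 10mM Mg acetate, 0.01% Tween-20, 0.05% BSA with 10uM D-luciferin and 10uM ATP. Compounds titrated qHTS. Luminescence imaged on CCD.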
Active calls of the source: *; i = inactive; ? = inconclusive; . = not tested or not shown; ! = repeats disagree; [ ] = another dose, or the depositor's remark. Compounds with a hit are over-represented: about 10% of the library has one in this group of screens. Unless noted, the call rests on the fitted dose curve; in most records, active means well fitted curve in the direction sought with a large enough effect; inconclusive means small, poorly fitted or top-dose-only effect, or another doubt; inactive means no such curve, though single readings can be large; an effect the other way counts as inactive or inconclusive. On the % scale 0 is the no-effect control and ±100 the full control effect; potency means the concentration at half of the fitted maximal effect.

SMILES	HEK293 tox	NPR1 antag	GPT2 inh	3T3 cytotox	Luciferase inh
Cc1cnc(C(=O)N2CCCCCC2c2nnc(-c3ccccc3)o2)cn1 (centres undefined)	-25%	0%	i	-22%	i
COc1ccc(-c2cc(C(=O)NCC(C)C)c3c(C4CCNC4)nn(C)c3n2)cc1 (centres undefined)	?	.	i	20µM*	.
COc1ccccc1C(=O)N1CCc2c(c(-c3nncn3Cc3ccccc3)nn2C)C1	-21%	.	-9%	-28%	.
COc1ccc(-c2c(C(=O)NCCCc3ccccc3)nc3sccn23)cc1	?	.	1%	35µM*	.
O=C(COc1ccc(F)cc1)N1CCCC(c2noc(COc3ccccc3)n2)C1 (centres undefined)	?	?	i	?	?
CC1(C)[C@H](Cc2cc(CC3CCCCC3)on2)C[C@@H]1NC(=O)c1ccccc1	32µM*	?	0%[88.5 µM]	56µM*	i
COc1ccc(Nc2ncncc2-c2nc(-c3ccccc3)no2)cc1OC	-8%	-21%	i	-2%	i
Cc1ccc(OCc2nc(C3CN(C(=O)c4ccc(C)nc4)C3)no2)cc1	-12%	-10%	-14%	-14%	i
Cc1ccc(CN2CCCC(c3nn(-c4ccc(Cl)cc4)c(=O)[nH]3)C2)cc1 (centres undefined)	35µM*	-26%	i	?	i
CNC(=O)CN1C(=O)CN(C(=O)c2ccc(F)cc2)CCC(OC)c2ccccc21 (centres undefined)	-22%	.	.	?	.
C#CCNC(=O)c1nc(-c2cccc(C(F)(F)F)c2)c2cnccn12	?	?	?	?	i
Cc1ccc(-c2cccc(CN3CCCC(NC(=O)c4ccccc4C)C3)c2)cc1Cl (centres undefined)	?	.	i	?	.
CC(C)NC(=O)NC[C@H]1O[C@H](Cc2cc(COc3ccccc3)on2)CC[C@@H]1O	-9%[172 µM]	-7%[70.6 µM]	i	-26%[174 µM]	i
COc1ccc(Nc2ccc3c(n2)CN(Cc2ccccc2)C(=O)CO3)cn1	79µM*	-24%[70.6 µM]	i	?	i
CC1(CCCCN2CCOCC2)COc2ccc(C(=O)Nc3ccc(Cl)cc3)cc2N1 (centres undefined)	50µM*	-12%	-6%	?	?
CCCN(C)c1nccnc1OC1CCN(C(=O)c2cccc(OC)c2OC)C1 (centres undefined)	?	-15%	?	?	32µM*
c1cc2nc(-c3ccsc3)[nH]c2cn1	?	-10%[70.6 µM]	0%[88.5 µM]	?	?
CC1(c2ccccc2)N(Cc2ncccn2)C(=O)OC12CCN(C(=O)Cc1ccc3c(c1)OCO3)CC2 (centres undefined)	-19%	-4%	i	40µM*	i
CC(C)C(=O)N1CCC2(CC1)OC(=O)N(Cc1ccccc1)C2(C)c1cccnc1 (centres undefined)	-17%[172 µM]	2%[70.6 µM]	i	20µM*	i
Cc1cccc(C)c1-c1cc(C(=O)NCc2cccc(Cl)c2)c2cnn(C)c2n1	?	.	i	?	.
COc1ccc(Cc2nnc3ccc(C(=O)NCCc4ccc(Cl)cc4)cn23)cc1	89µM*	.	i	?	.
O=C(NC1CCCN(c2cc(-c3ccc(F)cc3)[nH]n2)C1)c1c[nH]c2ccccc12 (centres undefined)	?	-23%	-4%	?	22µM*
O=C(NCCn1ccn2nc(-c3ccc(F)cc3)cc2c1=O)c1ccc2[nH]ccc2c1	-22%	0%	i	-19%	11µM*
CN(C)c1ccc(C(=O)NC2CCN(c3cnn(C)c(=O)c3)CC2)cc1	-10%	14%	i	-8%	i
COCCNC(=O)C1CCCN1c1nccc(Nc2ccccc2F)n1 (centres undefined)	-8%	.	2%	-12%	.
SMILES	HEK293 tox	NPR1 antag	GPT2 inh	3T3 cytotox	Luciferase inh
COc1cc2c(cc1OC)C(CNS(=O)(=O)c1ccc(C)cc1)N(C(=O)NC(C)(C)C)CC2 (centres undefined)	?	5%	i	-27%	i
COc1ccc(CN2CCCC3(C2)C(=NC2CCCCC2)NC(=O)N3c2cc(F)cc(F)c2)cc1 (centres undefined)	45µM*	.	i	?	.
O=C(c1ccc(C(F)(F)F)cc1)N1CCCC(C(=O)N2CCC(N3CCCC3=O)CC2)C1 (centres undefined)	-2%	.	?	-14%	.
Cc1ccccc1C(=O)N1CCN(c2cc(-c3ccc(F)cc3)[nH]n2)CC1	?	-21%	i	?	i
Cc1nn(-c2ccccc2[N+](=O)[O-])c(C)c1[C@@H]1C=C[C@@H](NCc2ccco2)C1	89µM*	-17%[70.6 µM]	-28%[88.5 µM]	?	i
CC(C)n1cc(CN2CCC(Oc3ccc(C(=O)NC4CCCC4)cc3Cl)CC2)cn1	?	3%	0%	40µM*	i
COCCNC(=O)CCc1c(C)nn(-c2ccc(F)cc2)c1Oc1ccc(F)cc1F	?	-6%	-5%	25µM*	i
O=S(=O)(c1cccs1)N1CCC(n2cnnc2-c2ccccc2)CC1	5%	-1%	i	-6%	i
CCC(C)NC(=O)C1CCCN(Cc2cccc(-c3ccsc3)c2)C1 (centres undefined)	45µM*	.	.	?	.
O=[S+]([O-])(Nc1ccccc1)c1ccc2c(c1)OCCN(Cc1ccccn1)C2	71µM*	-24%[70.6 µM]	-2%[88.5 µM]	?	i
CC1=C[C@@H](CN2CCC(C(N)=O)CC2)[C@H](C(C)C)C[C@H]1Cc1nnc(-c2ccc(C)cc2)o1	35µM*	9%	1%	32µM*	i
O=C(Nc1cccnc1)[C@@H]1C[C@@H](c2ccc(F)cc2)N(CCOc2ccccc2)C1	?	?	-9%[88.5 µM]	89µM*	i
COCC(=O)N1CC(C(=O)NCc2cccc(F)c2)CC(c2ccc(F)c(C)c2)C1 (centres undefined)	?	0%	i	-18%	i
Cc1ccc(-c2cc3c(=O)n(CCNC(=O)c4ccc[nH]c4=O)ccn3n2)cc1C	-7%	-14%	i	-17%	7.9µM*
Cc1ccc(C(=O)N2CCc3nc(C4CC4)nc(-c4ccc(O)cc4)c3C2)cc1	?	.	i	?	.
CC(C)(C)c1nc(C(=O)NCCc2ccc(Cl)cc2)n2ccncc12	35µM*	.	-23%	?	.
CCCN(CC1CC1)C(=O)c1ccc2c(c1)C(O)CCCCCN2CCOC (centres undefined)	79µM*	-10%	0%	?	i

Compound activity as filed in PubChem.
